Experimental data published in PubChem BioAssay (NCI).
About 83,000 compounds went through this panel and 20% of them were active in at least one assay; those are over-represented in the sample as a whole.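 Compound tested at a single concentration for 48 hours in 96-well plates; a percent growth value below 10 was scored as active.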 Activity calls are given as the source filed them.

Each compound was assayed on MDA-MB-468 breast (assay: NCI-60 one-dose screen, 48 h (100 = growth as untreated, 0 = no growth, -100 = all killed)). Details: 10 µM unless noted.
In the case of CCC(=O)Oc1ccc(/C(=C(/C)Cc2cccc(OC)c2)c2ccc(OCCN(C)C)cc2)cc1, the growth is reported as 76.1% (inactive).
With Nc1nc(Nc2ccccc2SSc2ccccc2Nc2nc(N)nc(-c3ccccc3)n2)nc(-c2ccccc2)n1 the growth was 102% (inactive).
For Cc1nc2ccc(Cl)cn2c1-c1nnc(SCc2ccc([N+](=O)[O-])cc2)o1, the growth was 48.9% (inactive).
With O=C1CCC(=O)CC1 the growth was 115% (inactive).
COC(=O)c1ccccc1Cl was tested, and the growth was 109% (inactive).
In the case of Fc1ccc2c(c1)c(-c1nc(-c3c[nH]c4ncccc34)cs1)cn2CCCN1CCCCC1, the growth is reported as 76.6% (inactive).
In the case of COc1ccc2nccc(/C=C/c3ccnc4ccc(OC)cc34)c2c1, the growth is reported as 110% (inactive).
Cc1cn(-c2cc(NC(=O)c3ccc(C)c(Nc4nccc(-c5cccnc5)n4)c3)cc(C(F)(F)F)c2)cn1 was tested, and the growth was 37.2% (inactive).
For Cc1ccc(S(=O)(=O)N(CCc2ccc(Cl)cc2)S(=O)(=O)c2ccc(C)cc2)cc1, the growth was 73.8% (inactive).
In the case of CC(=O)c1nn(-c2ccccc2)c(=Nc2ccccc2)cc1C, the growth is reported as 91.9% (inactive).
With CCOC(=O)c1nnn(Cc2cc(=O)oc3c2ccc2ccccc23)c1C the growth was 103% (inactive).
In the case of CC1(C)c2ccccc2C(=O)C1(Br)Cc1ccccc1 (stereo not given), the growth is reported as 45.6% (inactive).
With COc1ccccc1CNCCCN1C(=O)c2ccc3c4c(ccc(c24)C1=O)C(=O)N(CCCNCCCCNCCCCN)C3=O the growth was -47% (active).
Cc1ccc(-n2cc(/C=N/NC(=O)c3ccncc3)c(-c3ccc(S(C)(=O)=O)cc3)n2)cc1 was tested, and the growth was 100% (inactive).
In the case of OB(O)c1cccc(-c2nc3ccc4[nH]ncc4c3c3c2CCCC3)c1, the growth is reported as 59.3% (inactive).
